Assay outcomes from PubChem.
SARS PLpro yeast – qHTS of Yeast-based Assay for SARS-CoV PLP. S. cerevisiae expressing SARS-CoV PLpro, growth rescue. Potency, µM (series often up to 32.9 µM), for the others: at the highest dose activity, positive = growth rescue, usual class: activators. actives 0.19% (n = 330,000); calls by dose curve; further: potency means the concentration at half of the fitted maximal effect; 0% is about no effect; nearly all actives have a fitted effect of over 55% in size
FMDV inh – High Throughput Screening for Foot and Mouth Disease Virus Antivirals | FMDV antiviral cell-based qHTS | Potency, µM (series often up to 57.9 µM), for inactives: at the highest dose activity change, negative = inhibition, hits mostly inhibitors | actives 1.2% (n = 410,000) | AID 1159524, 2015; calls by dose curve; tested in HEK293T cells; further: read-out not given here; potency means the concentration at half of the fitted maximal effect; on the % scale 0 is the no-effect control and ±100 the full control effect; nearly all actives have a fitted effect of over 45% in size
HCV inhibitor – qHTS Assay for Inhibitors of Hepatitis C Virus (HCV). actives 3.4% (n = 340,000). Potency, µM (highest dose often 41.8 µM), without a hit: at the top dose activity change, negative = inhibition, usual class: inhibitors. Huh7.5.1 HCVcc-Cre infection, luciferase reporter, 44 h; active means well fitted inhibition curve with a large enough effect; inconclusive means small, poorly fitted or top-dose-only effect, or another doubt; inactive means no such curve, though single readings can be large or run the other way; further: potency means the concentration at half of the fitted maximal effect; on the % scale 0 is the no-effect control and ±100 the full control effect
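Luciferase read-out (15 sec integration) after a 15 min room-temperature substrate step quantifies HCVcc-Cre infection. Cells, 1,000 per well, had compound added 4 h post-plating, then virus at ~0.5 moi, and were cultured 44 h.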
Lassa entry inh – qHTS for Inhibitors of binding or entry into cells for Lassa Virus | AID 540256, 2011 | Potency, µM (titrated, usually from 37.9 µM), for the others: at the top dose activity change, negative = inhibition, actives largely listed as inhibitors | Lassa virus pseudotype entry inhibition, cell reporter | actives 1.2% (n = 300,000); calls by dose curve; tested in HEK293 cells; further: potency means the concentration at half of the fitted maximal effect; on the % scale 0 is the no-effect control and ±100 the full control effect; nearly all actives have a fitted effect of over 50% in size
Marburg entry inh – qHTS for inhibitors of binding or entry into cells for Marburg Virus; Potency, µM (titrated, usually from 37.8 µM), inactives show at the top dose activity change, negative = inhibition, actives largely listed as inhibitors; Marburg virus pseudotyped entry inhibition, cell reporter; actives 1.8% (n = 300,000); calls by dose curve; tested in HEK293 cells; further: potency means the concentration at half of the fitted maximal effect; on the % scale 0 is the no-effect control and ±100 the full control effect
HCMV inh – qHTS Assay for inhibitors of the human cytomegalovirus (HCMV). HFF cells, HCMV-luciferase reporter, 72 h; active compounds read low. activity change, negative = inhibition, % at 57.5 µM. actives 4.5% (n = 410,000). AID 1259415, 2018; in the data active means activity change below about -60%; inconclusive means no clear call, values can overlap the other calls; inactive means above about -39%; further: on the % scale 0 is the no-effect control and ±100 the full control effect
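Cell-based, HFFs, 1000 cells/well, 16 h 37C; cpds in DMSO + HCMV-luc, MOI 1 PFU/cell; 72 h 37C; OneGlo luminescence after 5 min RT; norm. to buffer vs Salinomycin 10uM.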
* marks the source's active call; other numbers are inactive results; [ ] = remark or other dose. Hits are enriched below; roughly 8% of the tested compounds scored in any of these assays.

What do the screens show for `CC(=O)c1cccc(NC(=O)Cn2cnc3c2c(=O)n(C)c(=O)n3C)c1`?
FMDV inh: -18%; Lassa entry inh: -2%[46.1 µM]; Marburg entry inh: 12%[46.1 µM]; HCMV inh: -2

What do the screens show for `COc1ccc(C(=O)c2cn(CC(=O)Nc3ccc4c(c3)OCO4)c3ccc(OC)cc3c2=O)cc1`?
FMDV inh: -1%; Lassa entry inh: -24%[46.1 µM]; Marburg entry inh: -29%[46.1 µM]; HCMV inh: -39

How did Cc1cccc(-n2cnc(C(=O)NNC(=S)Nc3ccc(Cl)cc3)c2)n1 do in these assays?
SARS PLpro yeast: 16%; FMDV inh: -1%; HCV inhibitor: -1%; Lassa entry inh: inconclusive; Marburg entry inh: 11µM*; HCMV inh: -23

How did O=C(NCc1ccco1)c1ccc2c(c1)N(Cc1ccc(Cl)cc1)CCS2 do in these assays?
SARS PLpro yeast: 0%; FMDV inh: -16%; HCV inhibitor: 10µM*; Lassa entry inh: inconclusive; Marburg entry inh: inconclusive; HCMV inh: inconclusive

Results for COc1ccc(/C=N\NC(=O)c2ccc(F)cc2)cc1COc1cc(F)ccc1[N+](=O)[O-] ?
SARS PLpro yeast: -2%; FMDV inh: 25µM*; HCV inhibitor: 10µM*; Lassa entry inh: inconclusive; Marburg entry inh: -20%; HCMV inh: 19

What do the screens show for `CCCCCN1C(C(=O)c2ccccc2)=C(NC(=O)c2ccccc2Cl)c2ccccc2S1(=O)=O`?
FMDV inh: -12%; Lassa entry inh: inconclusive; Marburg entry inh: -4%[46.1 µM]; HCMV inh: -1

What do the screens show for `CCc1c(C(=O)Nc2ccncc2)csc1C`?
SARS PLpro yeast: -5%; FMDV inh: inconclusive; HCV inhibitor: inconclusive; Lassa entry inh: -8%; Marburg entry inh: -16%; HCMV inh: -100*

What do the screens show for `COC(=O)C(Nc1cc(OC)ccc1OC)(c1ccc(F)cc1)C(Nc1cc(OC)ccc1OC)c1ccc(Br)cc1` (stereo not drawn)?
HCMV inh: -7

Results for Cc1ccc2[nH]c(O)c(N=Nc3ccc(S(N)(=O)=O)cc3)c2c1 ?
Lassa entry inh: 4µM*

What do the screens show for `O=C1c2ccccc2C(=O)N1CCCCN(C(=O)c1ccc(Cl)s1)c1ccc(Cl)cc1`?
SARS PLpro yeast: 7%; FMDV inh: inconclusive; HCV inhibitor: inconclusive; Lassa entry inh: 0%; Marburg entry inh: 1%; HCMV inh: -24

Results for O=C(NCc1ccncc1)c1nc(-c2ccc(C(F)(F)F)cc2)no1 ?
SARS PLpro yeast: -1%; FMDV inh: inconclusive; HCV inhibitor: inconclusive; Lassa entry inh: -8%; Marburg entry inh: 10%[46.1 µM]; HCMV inh: -79*

How did COc1ccc(C(=O)Nc2cc3c4c(c2)CC(=O)N4CCC3)cc1 do in these assays?
SARS PLpro yeast: -6%; FMDV inh: 23%; HCV inhibitor: 2.2µM*; Lassa entry inh: 3%; Marburg entry inh: 0%; HCMV inh: -10

Results for O=C(CSc1cn[nH]n1)Nc1nc2ccccc2s1 ?
SARS PLpro yeast: -1%; FMDV inh: 53%; HCV inhibitor: -20%; Marburg entry inh: -18%[46.1 µM]; HCMV inh: 90

How did CCS(=O)c1ccccc1C(=O)OCC(=O)Nc1cccc(S(=O)(=O)N2CCCCC2)c1 (stereo not drawn) do in these assays?
SARS PLpro yeast: 0%; FMDV inh: inconclusive; HCV inhibitor: 10µM*; HCMV inh: -8

What do the screens show for `CC1CCC2(CC1)NC(=O)N(NC(=O)CCl)C2=O` (stereo not drawn)?
SARS PLpro yeast: -1%; FMDV inh: -3%; HCV inhibitor: -7%; Lassa entry inh: 6%; Marburg entry inh: -20%[46.1 µM]; HCMV inh: -63*

How did CC(Oc1ccccc1Cl)C(=O)Nc1ccc(S(=O)(=O)N2CCCC2)cc1 (stereo not drawn) do in these assays?
SARS PLpro yeast: 4%; FMDV inh: -8%; HCV inhibitor: inconclusive; Lassa entry inh: inconclusive; Marburg entry inh: inconclusive; HCMV inh: -8

Results for C=CCn1c(COc2cccc(C)c2C)nnc1SCC(=O)N1CCN(c2ccccc2)CC1 ?
SARS PLpro yeast: inconclusive; FMDV inh: 18µM*; HCV inhibitor: inconclusive; Lassa entry inh: 5.6µM*; Marburg entry inh: inconclusive; HCMV inh: inconclusive

Results for COc1ccc(-c2nc(CCNC(=O)c3ccco3)cs2)cc1OC ?
SARS PLpro yeast: -13%; FMDV inh: -1%; HCV inhibitor: inconclusive; Lassa entry inh: inconclusive; Marburg entry inh: inconclusive; HCMV inh: -101*

Results for O=c1sc2ccccc2n1COc1ccccc1 ?
SARS PLpro yeast: 6%; FMDV inh: 25%; HCV inhibitor: 20%; Lassa entry inh: 28%; Marburg entry inh: 0%; HCMV inh: -95*

Results for CSc1nc(N)c2ncn([C@@H]3O[C@H](COP(=O)(O)OP(=O)(O)OP(=O)(O)O)[C@@H](O)[C@H]3O)c2n1 ?
FMDV inh: 5%; Lassa entry inh: 23%; Marburg entry inh: -31%

How did CCCCCCn1c(O)c(/C=N/N2CCCCCC2)c(=O)[nH]c1=O do in these assays?
SARS PLpro yeast: -1%; FMDV inh: -2%; HCV inhibitor: -13%; Lassa entry inh: inconclusive; Marburg entry inh: -2%[46.1 µM]; HCMV inh: -64*

How did Cc1cc(NCCc2c[nH]c3ccccc23)ccc1Nc1cccnc1 do in these assays?
HCMV inh: -87*

What do the screens show for `COc1cc(-c2cc(-c3ccc(O)cc3)nc(N)c2C#N)ccc1O`?
SARS PLpro yeast: -1%; FMDV inh: -13%; HCV inhibitor: inconclusive; Lassa entry inh: inconclusive; Marburg entry inh: inconclusive; HCMV inh: -70*

Results for O=C(Nc1nc2n(n1)C(c1ccc(F)cc1)C=C(c1ccc(Cl)cc1)N2)c1ccc([N+](=O)[O-])cc1 (stereo not drawn) ?
FMDV inh: -13%; Lassa entry inh: inconclusive; Marburg entry inh: 2.8µM*; HCMV inh: inconclusive

Results for N#Cc1cc2c(nc1SCC(=O)Nc1ccc(C(F)(F)F)cc1)C1CCN2CC1 ?
FMDV inh: inconclusive; Lassa entry inh: -2%[46.1 µM]; Marburg entry inh: inconclusive; HCMV inh: -75*

Results for CC(CCc1ccccc1)NC(=O)CN1CCSc2ccccc21 (stereo not drawn) ?
SARS PLpro yeast: -5%; FMDV inh: -9%; HCV inhibitor: -7%; Lassa entry inh: -16%; Marburg entry inh: -11%[46.1 µM]; HCMV inh: -15
